Screening data (PubChem)
Most compounds without a hit are left out; they make up all but 4.2% or so of the library.
NLRP3 yeast inh: NALP3 inflammasome inhibitors in reconstituted yeast, primary screen, luminescence, uHTS; Yeast reconstituted NLRP3/ASC/caspase-1, beta-gal luminescence, 24 h; 0.39% of 330,000 active; inhibition, % at 10 µM;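 active = inhibition of 50% or more; inactive = inhibition below 50%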;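 note: plate controls were induced DMSO wells for no effect and uninduced yeast grown without galactose for full effect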
V-ATPase pHluor: regulators of yeast V-ATPase proton pumping, primary screen, pHLuorin cytosolic pH fluorescence | response, % at 10 µM | 0.37% of 350,000 active | AID 504577, 2011 | S. cerevisiae; in the data active = response mostly above about 7.3%, no sharp cut-off; inactive = mostly below about 5.4%; note: actives read high
tim23-1 inh: growth inhibitors of tim23-1 mutant yeast, primary screen, luminescence, uHTS; S. cerevisiae tim23-1 growth, BacTiter-Glo luminescence, 24 h; inhibition, % at 20 µM; 1.3% of 330,000 active;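 active = growth inhibition of the mutant yeast at or above 50%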;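 note: temperature-sensitive mutant grown at 25 °C; plate controls were DMSO-treated mutant yeast for no effect and medium wells lacking yeast for full effect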
TIM10 inh: growth inhibitors of isogenic TIM10 control yeast, primary screen, counter-screen for tim10-1 yeast inhibitor project, luminescence, uHTS; S. cerevisiae TIM10 strain growth, BacTiter-Glo luminescence, 24 h; inhibition, % at 10 µM; 1.4% of 330,000 active;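 active = inhibition of 40% or more at the single tested concentration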;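 note: wild-type TIM10 isogenic control strain grown at permissive 25 °C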
NALP1 yeast inh: NALP1 inflammasome inhibitors in reconstituted yeast, colorimetric, S. cerevisiae, triplicate retest; S. cerevisiae NALP1/ASC/caspase-1 growth, X-gal OD620, 72 h; inhibition, % at 10 µM; AID 2071, 2009; 0.61% of 280,000 active; in the data active = inhibition mostly above about 24%, no sharp cut-off; inactive = mostly below about 32%
tim10-1 inh: growth inhibitors of tim10-1 mutant yeast, primary screen, luminescence, uHTS | 2.2% of 330,000 active | AID 463190, 2010 | S. cerevisiae tim10-1 ts strain growth, BacTiter-Glo, 24 h | inhibition, % at 20 µM;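 active = inhibition of at least 40%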;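 note: mutant grown at 25 °C; 0% = DMSO wells with yeast and 100% = wells holding no yeast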
tim23-1 confirm: tim23-1 mutant yeast growth inhibitors, confirmation, luminescence, single concentration. shares compounds with tim23-1 inh. S. cerevisiae tim23-1 growth, BacTiter-Glo luminescence, 24 h. 83% of 4,400 active. AID 463218, 2010. inhibition, % at 20 µM;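 active = inhibition above about 39% in either of two replicate wells at 20 µM, limit read from the data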;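 note: temperature-sensitive tim23-1 mutant grown at 25 °C; 0% = DMSO wells with yeast and 100% = medium wells without yeast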
Active calls of the source: *; x = not tested or not shown.

SMILES | NLRP3 yeast inh | V-ATPase pHluor | tim23-1 inh | TIM10 inh | NALP1 yeast inh | tim10-1 inh | tim23-1 confirm
CCN(C(=O)COC(=O)CC1CCCCC1)c1c(N)n(Cc2ccccc2)c(=O)[nH]c1=O | 15 | 1 | -9 | 1 | x | -1 | x
Clc1ccc(-c2nc3ccc(Br)cn3c2Cc2ccccc2)cc1 | x | 1 | x | x | x | x | x
Cc1ccc(C(=O)N2CCSC2=S)cc1 | -6 | -4 | 56* | 15 | -10 | 30 | 51*
COc1cc(CCCN2C(=O)C(=O)NC[C@H]2Cc2cccc3ccccc23)cc(OC)c1OC | 6 | 3 | -2 | 5 | x | -1 | x
Cc1nc(-c2ccc(NC(=O)c3ccccc3)cc2)cs1 | 39 | 1 | 54* | 22 | 5 | -2 | 53*
CC1CCc2c(sc3nc(C(C)(C)C)nc(N4CCN(C(=O)CCl)CC4)c23)C1 (configuration not stated) | 14 | -2 | 50* | 24 | -20 | 21 | 53*
Cc1ccc(S(=O)(=O)Oc2ccccc2-c2ccccc2)cc1 | x | 7 | x | x | x | x | x
CCCn1c(SCC(=O)N2CCN(S(=O)(=O)c3ccc(Cl)cc3)CC2)n[nH]c1=O | -6 | -6 | 58* | 2 | 5 | 6 | 0
c1ccc(Cn2c(SCc3nc4ccccc4s3)nnc2-c2ccco2)cc1 | 26 | -3 | 36 | -6 | 2 | 17 | x
CC1(C)C2CCC(C2)C1(C)NC(=O)CN1CCN(Cc2ccccc2)CC1 (configuration not stated) | 22 | 2 | 20 | -9 | -2 | 22 | x
COCCCNCCCCOc1ccc(Br)cc1C | 28 | 1 | 11 | -23 | 37 | -24 | x
COc1ccc2c(c1OC)C(=O)OC2Nc1ncccc1C (configuration not stated) | 5 | -3 | -13 | -11 | 9 | -19 | x
O=C(Nc1cccc(NC(=O)c2ccc(-c3cccc(Br)c3)o2)c1)c1ccco1 | 17 | -1 | 60* | 19 | 4 | -47 | 43*
O=C(Nc1oc2ccccc2c(=O)c1-c1ccc(Br)cc1)c1ccco1 | 29 | 3 | 52* | 24 | 4 | 19 | 41*
C=CCn1c(COc2ccc(OC)cc2)nnc1SCn1nnc2ccccc2c1=O | 17 | 1 | 17 | -2 | 24 | 3 | x
O=C(c1ccco1)N1CCN(c2c([N+](=O)[O-])nn(-c3ccc(Cl)cc3)[n+]2[O-])CC1 | 3 | -1 | 29 | 11 | -2 | 17 | x
O=C(NC(=S)Nc1cccc(O)c1)C1CCCCC1 | -10 | -2 | 51* | 35 | x | 27 | 42*
COCCNc1c([N+](=O)[O-])c(=O)n(-c2ccccc2)c2ccccc12 | 30 | 0 | 0 | 5 | 23 | 13 | x
FC(F)(F)c1ccc(-c2csc(-c3ccno3)n2)cc1 | -38 | -4 | 16 | 23 | 16 | 23 | x
Cc1ccc(Oc2cc(C)nc(-c3ccccc3O)n2)cc1 | 20 | 0 | 0 | 10 | 20 | 11 | x
Cc1ccc(Sc2ccc(N)cc2C#N)cc1 | 29 | 0 | 58* | 11 | x | 35 | 37
O=C(Nc1nc2c(F)cccc2s1)c1ccco1 | 37 | 6 | 55* | 22 | -3 | 32 | 54*
Fc1ccc(/C=N/n2c(C3CCCCC3)n[nH]c2=S)cc1 | 22 | -3 | 71* | 34 | 10 | 35 | 32
CCOC(=O)c1nn(-c2ccc(F)cc2)c2c1CC/C2=C/c1ccccc1 | -8 | 3 | -7 | 14 | 18 | 5 | x
O=C(NCC1CCCO1)c1ccccc1NS(=O)(=O)c1cccc([N+](=O)[O-])c1 (configuration not stated) | 28 | 1 | 4 | 0 | x | -13 | x
SMILES | NLRP3 yeast inh | V-ATPase pHluor | tim23-1 inh | TIM10 inh | NALP1 yeast inh | tim10-1 inh | tim23-1 confirm
Cc1csc2c(N3CCN(C(=S)Nc4ccc(C(F)(F)F)cc4)CC3)ncnc12 | 22 | -2 | 55* | 26 | x | 25 | 46*
COc1ccc2ccccc2c1/C=N/NC(=S)NCCN1CCOCC1 | 2 | 1 | 9 | 21 | 10 | 23 | x
Cc1cc(C)n(CCC(=O)N/N=C/c2c(O)ccc3ccccc23)n1 | 1 | 4 | 54* | 19 | x | -4 | 51*
C/C(=N\N(c1ccccc1)c1ccccc1)c1ccc(O)cc1 | 16 | -2 | 54* | 20 | 8 | -6 | 44*
C=CCNc1nc2ccccc2nc1NS(=O)(=O)c1ccc(Br)cc1 | 10 | x | 50* | 26 | 3 | 35 | 54*
C/C(=N\NC(=O)CNC(=O)c1ccco1)c1ccc(Br)cc1 | 5 | 0 | 15 | 19 | 11 | 23 | x
O=C(Nc1ccc(C(=O)N2CCCc3ccccc32)cc1)c1cccs1 | 23 | -1 | 52* | 7 | -18 | 4 | 44*
Cc1ccc(Oc2nnc(-c3cccs3)c3ccccc23)cc1 | 5 | 2 | 15 | -5 | 15 | 14 | x
CC(=O)OCC(=O)[C@H]1CC[C@H]2[C@@H]3CCC4=CC(=O)CC[C@]4(C)[C@H]3CC[C@]12C | 50 | -1 | 39 | -6 | 34 | 13 | x
CCC1(CC)NC(=S)N(Nc2ccccc2)C1=O | 6 | 4 | -4 | -7 | 0 | -12 | x
CC(=O)Nc1ccc2c(c1)nc(C)n2-c1ccccc1 | 22 | 4 | -7 | -6 | -3 | -9 | x
CCCOc1nc2ccccc2cc1/C=C/C(=O)O | 16 | -2 | 29 | 21 | 12 | 16 | x
Oc1ccccc1/C=N/NC(=S)NC1CC2C=CC1C2 (configuration not stated) | -9 | 0 | 69* | 40 | 18 | 18 | 46*
COc1cc(CCc2ccccc2)c(C(=O)O)c(O)c1C/C=C(/C)CCC=C(C)C | x | 7 | 75* | 15 | x | 28 | 20
CCCCCCn1c(=O)c(-c2ccccc2)c(O)c2ccccc21 | 22 | -4 | 50* | 2 | 12 | 12 | 44*
CC(=O)n1cc(N(C(=O)CCl)c2ccc(C)cc2)c2ccccc21 | 12 | -1 | 69* | 22 | -1 | 35 | 36
NNC(=O)c1oc2nc(-c3ccccc3)cc(-c3ccccc3)c2c1N | 11 | 1 | 59* | 23 | 11 | 39 | -19
O=C(Cn1cccc1)Nc1ccc(F)cc1F | 2 | -3 | 3 | -4 | 4 | 1 | x
COc1ccc(NC(=S)NC2CC3CCC2C3)c(OC)c1 (configuration not stated) | 2 | 0 | 63* | 26 | -2 | 22 | 11
COc1ccc2c(=O)c3c(=O)n(Cc4ccco4)c(-c4ccccc4)nc3oc2c1 | 7 | 1 | 59* | 32 | 8 | 33 | 39*
